Experimental data as given in PubChem BioAssay (EPA / NIEHS).
Records with an inconclusive call do not appear. Activity calls are given as the source filed them. How the source made its calls: active means hit-call score of the fitted dose curve at least 0.9, where 1 is the maximum; inconclusive means response in the unintended direction; inactive means score below 0.9.

target: Retinoic acid receptor alpha (Homo sapiens) (UniProt P10276); assay: ATG_RARa_TRANS: Attagene TRANS-FACTORIAL HepG2 Assay for human Retinoic Acid Receptor alpha (RARa) (AID 2283005)
Summary of the method: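 Reporter transcripts, measured by RT-PCR with fluorescent labeling and capillary electrophoresis after 24 h dosing, reflect activity of an exogenous human RARa–GAL4 fusion in transiently transfected HepG2. Fitted for increase relative to DMSO.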

Sequence of Retinoic acid receptor alpha (Homo sapiens) (P10276 whole entry, looked up, the tested form may be a part): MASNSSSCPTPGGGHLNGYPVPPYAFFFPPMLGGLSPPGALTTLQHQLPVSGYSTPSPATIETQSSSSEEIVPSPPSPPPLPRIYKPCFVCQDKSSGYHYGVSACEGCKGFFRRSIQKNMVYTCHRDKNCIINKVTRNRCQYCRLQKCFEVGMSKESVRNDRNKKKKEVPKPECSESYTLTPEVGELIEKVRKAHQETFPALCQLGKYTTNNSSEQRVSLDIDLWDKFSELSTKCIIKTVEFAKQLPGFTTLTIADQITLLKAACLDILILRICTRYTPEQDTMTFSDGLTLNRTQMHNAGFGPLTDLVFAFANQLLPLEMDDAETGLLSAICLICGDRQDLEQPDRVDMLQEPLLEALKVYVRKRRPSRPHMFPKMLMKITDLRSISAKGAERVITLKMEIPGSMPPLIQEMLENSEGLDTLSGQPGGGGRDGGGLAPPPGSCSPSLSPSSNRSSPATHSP

outcome, inactive:
CCCC(C)=O
Cc1ccc2c(c1)C(=O)OC2=O
COCCc1ccc(OCC(O)CNC(C)C)cc1 (stereo unspecified)
C1CCOC1
O=C(c1ccccc1)C(O)c1ccccc1 (stereo unspecified)
COC(C)(C)CCCC(C)CC=O (stereo unspecified)
CCCCOCC
O=C1NC2NC(=O)NC2N1 (stereo unspecified)
O=c1[nH]c(=O)c2cn[nH]c2[nH]1
NC1CCCCC1N (stereo unspecified)

target: Peroxisome proliferator-activated receptor gamma (Homo sapiens) (UniProt P37231); assay: ATG_PPARg_TRANS: Attagene TRANS-FACTORIAL HepG2 Assay for human Peroxisome Proliferator-activated Receptor-gamma (PPARg) (AID 2283007)
Summary of the method: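 Gain-of-signal endpoint relative to DMSO, derived from reporter mRNA levels quantified by RT-PCR and capillary electrophoresis. Cells were HepG2 transiently expressing a chimeric NR-Gal4 construct with GAL4-UAS reporters, exposed to chemicals for 24 h.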

Sequence of Peroxisome proliferator-activated receptor gamma (Homo sapiens) (P37231 whole entry, looked up, the tested form may be a part): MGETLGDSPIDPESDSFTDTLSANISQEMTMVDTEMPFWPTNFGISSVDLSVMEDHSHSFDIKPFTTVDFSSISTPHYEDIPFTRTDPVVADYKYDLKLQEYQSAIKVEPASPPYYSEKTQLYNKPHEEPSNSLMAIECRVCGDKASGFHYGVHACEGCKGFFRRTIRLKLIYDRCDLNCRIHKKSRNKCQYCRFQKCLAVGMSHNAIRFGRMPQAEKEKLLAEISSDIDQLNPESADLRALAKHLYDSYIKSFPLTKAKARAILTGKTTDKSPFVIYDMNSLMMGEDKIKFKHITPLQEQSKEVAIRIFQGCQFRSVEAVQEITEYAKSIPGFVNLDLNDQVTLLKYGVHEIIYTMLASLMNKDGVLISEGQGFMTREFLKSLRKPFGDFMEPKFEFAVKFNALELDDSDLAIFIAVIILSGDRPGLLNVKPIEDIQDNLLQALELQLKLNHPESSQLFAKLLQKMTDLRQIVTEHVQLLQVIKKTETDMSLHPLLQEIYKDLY

outcome, inactive:
C=CCCCCCCCCCC
CCCCSCCCC
Nc1ccccc1[N+](=O)[O-]
Cc1ccc2c(c1)C(=O)OC2=O
CCc1ccc(O)c(OC)c1
Cc1c(C2(c3cc(Br)c(O)c(Br)c3C)OS(=O)(=O)c3ccccc32)cc(Br)c(O)c1Br
CCCCCCOCCOCCO
COCCc1ccc(OCC(O)CNC(C)C)cc1 (stereo unspecified)
C1CCOC1
COC(C)(C)CCCC(C)CC=O (stereo unspecified)
CCCCOCC
O=C1NC2NC(=O)NC2N1 (stereo unspecified)
COc1ccc(N)c([N+](=O)[O-])c1
CC1C2CC(CC2C2CCCC(O)C2)C1(C)C (stereo unspecified)
O=Cc1ccccc1S(=O)(=O)O
CCc1ncc(C)[nH]1
O=c1[nH]c(=O)c2cn[nH]c2[nH]1
CC(C)C(OC(=O)c1ccccc1)C(C)(C)COC(=O)c1ccccc1 (stereo unspecified)
C=C1C[C@]23C[C@@]1(O)CC[C@H]2[C@@]12C=C[C@H](O)[C@@](C)(C(=O)O1)[C@H]2[C@@H]3C(=O)O
CC(C)Nc1nc(N)nc(Cl)n1
CCOC(=O)CN
C=COCCOCCOC=C
C=CCOC(=O)CCCCCC

AC50, active:
N[C@@H](Cc1cc(I)c(Oc2cc(I)c(O)c(I)c2)c(I)c1)C(=O)O 6.06 µM
COc1ccc(N=Nc2cc(C)c(N=Nc3ccc(S(=O)(=O)O)cc3)cc2OC)cc1 25.4 µM
CC(C)(C)C1=CC(=O)C(C(C)(C)C)=CC1=O 50 µM
C=CCCC(=O)/C=C/C1C(C)=CCCC1(C)C (stereo unspecified) 24.4 µM
CC(C)(C)OC(=O)c1ccc(O)cc1 39.4 µM
CCCCCc1ccco1 4.11 µM
CCC(Cl)C(Cl)C(Cl)CC(Cl)C(Cl)C(C)Cl (stereo unspecified) 22.3 µM
Oc1ccc2cc(SSc3ccc4cc(O)ccc4c3)ccc2c1 5.56 µM
CCCOC(=O)c1c(Cl)c(Cl)c(Cl)c(Cl)c1C(=O)OCCC 5.66 µM
CCCCCCC(C)Nc1ccc(Nc2ccccc2)cc1 (stereo unspecified) 11.7 µM

target: Nuclear receptor subfamily 1 group I member 2 (Homo sapiens) (UniProt O75469); assay: ATG_PXR_TRANS: Attagene TRANS-FACTORIAL HepG2 Assay for human Pregnane X Receptor (PXR) (AID 2283008)
Summary of the method: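 Fluorescence intensity of FAM-labelled, HpaI-digested reporter amplicons, separated by capillary electrophoresis, quantifies induction. HepG2 cells with PXR-Gal4 trans-reporter system were exposed 24 h; DMSO defines baseline.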

Sequence of Nuclear receptor subfamily 1 group I member 2 (Homo sapiens) (O75469 whole entry, looked up, the tested form may be a part): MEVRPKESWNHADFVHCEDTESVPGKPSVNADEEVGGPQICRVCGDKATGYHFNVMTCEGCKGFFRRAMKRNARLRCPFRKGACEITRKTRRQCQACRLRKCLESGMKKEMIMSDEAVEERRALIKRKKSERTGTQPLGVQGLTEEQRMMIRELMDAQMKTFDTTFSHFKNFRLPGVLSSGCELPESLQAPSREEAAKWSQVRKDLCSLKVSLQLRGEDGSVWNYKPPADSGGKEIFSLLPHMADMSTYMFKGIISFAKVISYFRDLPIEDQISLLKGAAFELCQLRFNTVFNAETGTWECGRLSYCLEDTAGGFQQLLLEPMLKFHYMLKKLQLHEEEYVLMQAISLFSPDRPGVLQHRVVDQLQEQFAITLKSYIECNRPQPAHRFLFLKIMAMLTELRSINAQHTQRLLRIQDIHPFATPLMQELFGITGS

outcome, inactive:
CCCCSCCCC
Nc1ccccc1[N+](=O)[O-]
Cc1ccc2c(c1)C(=O)OC2=O
CCc1ccc(O)c(OC)c1
COc1ccc(N=Nc2cc(C)c(N=Nc3ccc(S(=O)(=O)O)cc3)cc2OC)cc1
CCCCCCOCCOCCO
COCCc1ccc(OCC(O)CNC(C)C)cc1 (stereo unspecified)
C1CCOC1
O=C(c1ccccc1)C(O)c1ccccc1 (stereo unspecified)
COC(C)(C)CCCC(C)CC=O (stereo unspecified)
COc1ccc(N)c([N+](=O)[O-])c1
CCc1ncc(C)[nH]1
CC(C)(C)OC(=O)c1ccc(O)cc1
CCOc1ccc(N=Nc2ccc(C=Cc3ccc(N=Nc4ccc(OCC)cc4)cc3S(=O)(=O)O)c(S(=O)(=O)O)c2)cc1
NC1CCCCC1N (stereo unspecified)
CC(C)Nc1nc(N)nc(Cl)n1
Oc1ccc2cc(SSc3ccc4cc(O)ccc4c3)ccc2c1
C=CCOC(=O)CCCCCC

AC50, active:
N[C@@H](Cc1cc(I)c(Oc2cc(I)c(O)c(I)c2)c(I)c1)C(=O)O 3.79 µM
Cc1c(C2(c3cc(Br)c(O)c(Br)c3C)OS(=O)(=O)c3ccccc32)cc(Br)c(O)c1Br 13 µM
CC(C)(C)C1=CC(=O)C(C(C)(C)C)=CC1=O 5.78 µM
C=CCCC(=O)/C=C/C1C(C)=CCCC1(C)C (stereo unspecified) 2.37 µM
CC1C2CC(CC2C2CCCC(O)C2)C1(C)C (stereo unspecified) 14.3 µM
ClC(c1ccccc1)(c1ccccc1)c1ccccc1 2.2 µM
CC(C)C(OC(=O)c1ccccc1)C(C)(C)COC(=O)c1ccccc1 (stereo unspecified) 2.45 µM
CCCCCc1ccco1 2.75 µM
CCC(Cl)C(Cl)C(Cl)CC(Cl)C(Cl)C(C)Cl (stereo unspecified) 1.74 µM
CCCOC(=O)c1c(Cl)c(Cl)c(Cl)c(Cl)c1C(=O)OCCC 4.24 µM
CCCCCCC(C)Nc1ccc(Nc2ccccc2)cc1 (stereo unspecified) 1.53 µM

target: human Retinoic Acid Receptor gamma (RARg), RARG (gene 5916) (UniProt P13631); assay: ATG_RARg_TRANS: Attagene TRANS-FACTORIAL HepG2 Assay for human Retinoic Acid Receptor gamma (RARg) (AID 2283009)
Summary of the method: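 HepG2 transiently transfected with GAL4-UAS reporter units and chimeric NR-Gal4 constructs; 24 h compound exposure. Reporter mRNA quantified by RT-PCR, FAM labeling, HpaI digestion and capillary electrophoresis; gain-of-signal versus DMSO.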

Sequence of human Retinoic Acid Receptor gamma (RARg), RARG (gene 5916) (P13631 whole entry, looked up, the tested form may be a part): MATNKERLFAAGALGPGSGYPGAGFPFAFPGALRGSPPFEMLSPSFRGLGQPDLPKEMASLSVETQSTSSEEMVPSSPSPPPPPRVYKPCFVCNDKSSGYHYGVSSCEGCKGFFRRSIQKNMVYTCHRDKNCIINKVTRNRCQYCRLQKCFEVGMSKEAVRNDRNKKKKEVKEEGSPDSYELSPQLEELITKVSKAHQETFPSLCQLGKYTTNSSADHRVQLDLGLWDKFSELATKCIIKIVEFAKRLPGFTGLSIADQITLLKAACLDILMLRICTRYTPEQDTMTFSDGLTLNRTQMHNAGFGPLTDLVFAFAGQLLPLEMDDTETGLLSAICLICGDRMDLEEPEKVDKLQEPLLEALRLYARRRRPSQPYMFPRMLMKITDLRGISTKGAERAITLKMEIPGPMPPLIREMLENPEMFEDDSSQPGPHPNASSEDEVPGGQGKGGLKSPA

outcome, inactive:
CCCC(C)=O
Cc1c(C2(c3cc(Br)c(O)c(Br)c3C)OS(=O)(=O)c3ccccc32)cc(Br)c(O)c1Br
CCCCCCOCCOCCO
C1CCOC1
CC1C2CC(CC2C2CCCC(O)C2)C1(C)C (stereo unspecified)
ClC(c1ccccc1)(c1ccccc1)c1ccccc1
CC(C)C(OC(=O)c1ccccc1)C(C)(C)COC(=O)c1ccccc1 (stereo unspecified)
CCOc1ccc(N=Nc2ccc(C=Cc3ccc(N=Nc4ccc(OCC)cc4)cc3S(=O)(=O)O)c(S(=O)(=O)O)c2)cc1
CCOC(=O)CN
